# Laboratory results taken from PubChem BioAssay (NCATS).
# Results filed as inconclusive are left out. Where a call stands in place of a potency, no number is given. Values without a mark were called inactive. Activity calls are given as the source filed them. Calls come from the whole dose curve; as a rule, active = well fitted inhibition curve with a large enough effect; inconclusive = small, poorly fitted or top-dose-only effect; inactive = flat fitted curve, though single readings scatter.
# Assay: P-glycoprotein substrates identified in KB-8-5-11 adenocarcinoma cell line, qHTS therapeutic library screen (AID 1346987); note: nearly all actives have a fitted effect of over 65% in size
# Details: KB-8-5-11 (P-gp overexpressing) viability, CellTiter-Glo, 72 h; series mostly up to 44.5 µM
# Outline: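 Compounds are pinned in dose-response onto KB-8-5-11 cells (500 cells/well, colchicine-free medium) and left 72 h at 37 degree C. CellTiter-Glo luminescence then yields AC50 values.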
Compound,Potency,"activity change, negative = cytotoxicity"
COC(=O)C1=C[C@@H](O)[C@@H](O)[C@H](O[C@@H]2O[C@H](COC(=O)/C=C/c3ccccc3)[C@@H](O)[C@H](O)[C@H]2O)C1,inactive,
CO[C@H]1C=C2C(CC[C@H](O[C@@H]3O[C@H](CO)[C@@H](O)[C@@H](O)[C@H]3O)C2(C)C)[C@]2(C)CC[C@]3(C)C([C@H](C)C(O)C(C=C(C)C)O[C@@H]4O[C@H](CO)[C@@H](O)[C@@H](O)[C@H]4O)CC[C@@]3(C)C12 (some centres undefined),,0.439% [at 9.29 µM]
CN1Cc2c(N)cccc2C(c2ccccc2)C1 (centres undefined),inactive,
CC1CCC(=O)CC(O)C(O)CC(=O)O1 (centres undefined),inactive,
CC(C)(O)C1=CCC23COC(C2)C(O)(C(=O)O)CCC13 (centres undefined),inactive,
C[C@H]1[C@H](C)CC[C@]2(C(=O)O)CC[C@]3(C(=O)O)C(=CCC4[C@@]5(C)CC[C@H](O[C@@H]6O[C@H](C)[C@@H](O)[C@H](O)[C@H]6O)C(C)(C)C5CC[C@]43C)[C@H]12 (some centres undefined),inactive,
COC(=O)[C@@]1(C)CC[C@]2(C(=O)O[C@@H]3O[C@H](CO)[C@@H](O)[C@H](O)[C@H]3O)CC[C@]3(C)C(=CCC4[C@@]5(C)CC[C@H](O[C@@H]6O[C@H](C(=O)O)[C@@H](O)[C@H](O)[C@H]6O)C(C)(C)C5CC[C@]43C)[C@@H]2C1 (some centres undefined),,-9.96% [at 9.29 µM]
CCOC(=O)[C@H](CCc1ccccc1)CC1(C(=O)N[C@H]2CCc3ccccc3N(CC(=O)O)C2=O)CCCC1,inactive,
CC(=O)c1c(O)cc2cccc3c2c1CC(C)(O)O3 (centres undefined),inactive,
CCC(C)(O)C(O)C(=O)OCc1ccc(O[C@@H]2O[C@H](CO)[C@@H](O)[C@H](O)[C@H]2O)c(OC)c1 (some centres undefined),inactive,
CC1CCC2(C)C(CC(O)C(O)C23CO3)C1(C)CCC1=CC(=O)OC1O (centres undefined),inactive,
COC(=O)C[C@@H]1C(C(=O)O)=CO[C@@H](O[C@@H]2O[C@H](CO)[C@@H](O)[C@H](O)[C@H]2O)/C1=C\COC(=O)/C=C\c1ccccc1,inactive,
CC1(C)C(O)CCC2(C)C1C(O)C=C1COC(=O)C12O (centres undefined),inactive,
COc1cccc2c1CCC[C@H]2CN(C)CCc1ccc2ccoc2c1,inactive,
CC(=C/C(=O)O)/C=C/[C@]1(O)[C@@]2(C)CO[C@]1(C)C[C@H](O[C@@H]1O[C@H](CO)[C@@H](O)[C@H](O)[C@H]1O)C2,inactive,
CC(C)=CCC/C(C)=C/CC/C(C)=C/CC[C@]1(C)CCc2cc(O)cc(C)c2O1,inactive,
COC(=O)C1C(CC(C)=O)C=CC(O)C12Oc1cc(C)cc(O)c1C2=O (centres undefined),inactive,
C/C=C(\C)C(=O)O[C@@H]1CC2[C@@H](CC=C3C[C@@H](O[C@H]4C[C@H](OC)[C@H](O[C@H]5C[C@H](OC)[C@H](O[C@H]6C[C@H](OC)[C@H](O[C@H]7C[C@@H](OC)[C@H](O[C@@H]8O[C@H](CO)[C@@H](O)[C@H](O)[C@H]8O)[C@@H](C)O7)[C@@H](C)O6)[C@@H](C)O5)[C@@H](C)O4)CC[C@@]32C)[C@@]2(O)CC[C@H](C(C)=O)[C@@]12C (some centres undefined),,3.56% [at 9.29 µM]
CC(=O)c1c(O)cc2c(c1C)C(=O)CC(O)C2 (centres undefined),inactive,
CC/C=C/CC1=C(CCCCCCCC(=O)O)CCC1=O,inactive,
O=C1NCc2nc3ccccc3c(=O)n2C1Cc1c[nH]c2ccccc12 (centres undefined),inactive,
COc1cc(C2Oc3c(OC)cc(/C=C/C(=O)OC[C@H]4O[C@@H](OC(C)(C)C(=O)O)[C@H](O)[C@@H](O)[C@@H]4O)cc3C2CO)ccc1O (some centres undefined),inactive,
Cc1cn2c(N)c(Cl)cc(C(=O)NCC3CCN(CC(C)C)CC3)c2n1,inactive,
Cc1c(CN(C)C(=O)/C=C/c2cnc3c(c2)CCC(=O)N3)oc2ccccc12,inactive,
OCc1ccccc1O[C@@H]1O[C@H](CO)[C@@H](O)[C@H](O)[C@H]1O,inactive,
Cc1nn(C)c2c1C(c1ccc(C(F)(F)F)cc1)C(C#N)=C(N)O2 (centres undefined),inactive,
C=C1CC2C3(C)C(O)CC(=O)C(C)(C)C3C(OC(C)=O)C(OC(C)=O)C2(C)C2C(=O)OC(C)(C(=O)OC)C(=O)C12C (centres undefined),inactive,
COC1C=C([C@@H]2CC=C3[C@@]4(C)C(CC[C@]32C)[C@@]2(C)C=CC(=O)C(C)(C)C2C[C@H]4OC(C)=O)C(=O)O1 (some centres undefined),inactive,
O=C(CCCCc1ccc2ccccc2c1)C(F)(F)F,inactive,
